Data as given in PubChem BioAssay AID1345085 (National Center for Advancing Translational Sciences (NCATS), 2018).
Inconclusive results are not listed. The source made the active and inactive calls. Calls follow the shape of the dose curve; as a rule, active = well fitted cell-killing curve with a large enough effect; inconclusive = small, poorly fitted or top-dose-only effect, or effect the other way; inactive = no such curve, though single readings can be large or run the other way.

Tested on: Jar
Assay: Confirmatory qHTS for gynecologic anti-cancer compounds from libraries of approved drugs and bioactive compounds; also: nearly all actives have a fitted effect of over 55% in size
Settings: gynecologic cancer cell panel viability, ATPlite luminescence, 48 h; series mostly up to 57.6 µM; activity change, negative = viability loss: at the top concentration
Summary of the method: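 Cells (1,000/well) were plated, left 16 h at 37 C/5% CO2, then given compound at 11 concentrations (1:3) from 57.5 uM to 0.977 nM for 48 h. ATPlite luminescence after 15 min at room temperature gave IC50 values.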
% is scaled to controls: 0 for no effect and ±100 for the full control effect; potency is read from the fitted curve at half-maximal effect.

Row | SMILES | Potency | activity change, negative = viability loss
1 | Cc1nc(N)nc(N)c1-c1ccc(Cl)c(Cl)c1 | 4.85 µM (active) | 
2 | NC(=O)c1cnc(-c2ccc(C3(N)CCC3)cc2)c(-c2ccccc2)c1 | 27.3 µM (active) | 
3 | CC(=O)O[C@H]1C(=O)[C@@]2(C)[C@H]([C@H](OC(=O)c3ccccc3)[C@]3(O)C[C@H](OC(=O)[C@H](O)[C@@H](NC(=O)c4ccccc4)c4ccccc4)C(C)=C1C3(C)C)[C@]1(OC(C)=O)CO[C@@H]1C[C@@H]2O | 0.0366 µM (active) | 
4 | Cc1cnc(CNC(=O)c2c(=O)c3ccc(N4CCCN(C)CC4)nc3n3c2sc2ccccc23)cn1 |  | 14.2% [at 10.7 µM] (inactive)
5 | NS(=O)(=O)OC[C@@H]1C[C@@H](n2ccc3c(N[C@H]4CCc5ccccc54)ncnc32)C[C@@H]1O |  | -26.3% (inactive)
6 | CCN(CC)CCNC(=O)c1c(C)[nH]c(/C=C2\C(=O)Nc3ccc(F)cc32)c1C | 25.1 µM (active) | 
7 | CN1C(=O)C(Cc2c[nH]c3ccccc23)NC1=S (configuration not stated) |  | -8.95% [at 19.5 µM] (inactive)
8 | CCC1C(=O)N(C)c2cnc(Nc3ccc(C(=O)NC4CCC(N5CCN(CC6CC6)CC5)CC4)cc3OC)nc2N1C(C)C (configuration not stated) | 0.0611 µM (active) | 
9 | S=c1nc[nH]c2nc[nH]c12 | 13.7 µM (active) | 
10 | Cc1ccn(-c2ccc(-c3ncco3)cc2)c(=O)c1-c1ccc2nc(N)ncc2c1 |  | -26.5% (inactive)
11 | Cc1ccc(C(N)=O)cc1Nc1nccc(-c2cn(C(C)C)c3cnccc23)n1 | 6.85 µM (active) | 
12 | CC(C)n1nc(-c2cc3cc(O)ccc3[nH]2)c2c(N)ncnc21 | 5.44 µM (active) | 
13 | Cc1cc(C(C)Nc2ccccc2C(=O)O)c2nc(N3CCOCC3)cc(=O)n2c1 (configuration not stated) | 0.968 µM (active) | 
14 | Oc1cn2c(n1)Nc1ccc(Cl)c(Cl)c1C2 |  | 17.7% [at 19.5 µM] (inactive)
15 | Nc1ccc(C(=O)Nc2cccc(-c3nc(N4CCOCC4)c4oc5ncccc5c4n3)c2)cn1 | 5.44 µM (active) | 
16 | O=c1[nH]c(=O)n([C@H]2C[C@H](O)[C@@H](CO)O2)cc1Br |  | 3.99% (inactive)
17 | NC(=O)Nc1cc(-c2cccc(F)c2)sc1C(=O)NC1CCCNC1 (configuration not stated) | 1.22 µM (active) | 
18 | Cc1ccc(C(=O)Nc2ccc(CN3CCN(C)CC3)c(C(F)(F)F)c2)cc1C#Cc1cnc2[nH]ncc2c1 |  | 6.71% (inactive)
19 | COc1ccc2c(c1OC)C(=O)O[C@@H]2[C@H]1c2c(cc3c(c2OC)OCO3)CCN1C | 30.6 µM (active) | 

Row | SMILES | Potency | activity change, negative = viability loss
20 | O=C(c1ccc(/C=C/c2n[nH]c3ccccc23)cc1)N1CCNCC1 | 30.6 µM (active) | 
21 | COc1cc2c(Nc3ccc(NC(=O)c4ccccc4)cc3)ncnc2cc1OCCCN1CCOCC1 | 38.5 µM (active) | 
22 | C[C@]12CCC(=O)C=C1[C@@H]1C[C@@H]1[C@H]1[C@@H]3[C@@H]4C[C@@H]4[C@@]4(CCC(=O)O4)[C@@]3(C)CC[C@@H]12 |  | -5.53% (inactive)
23 | Cc1[nH]c2ccccc2c1CCNCc1ccc(/C=C/C(=O)NO)cc1 | 0.193 µM (active) | 
24 | Cc1cnc(Nc2ccc(F)cc2Cl)nc1-c1c[nH]c(C(=O)NC(CO)c2cccc(Cl)c2)c1 (configuration not stated) |  | -14% (inactive)
25 | CN(C)CCC(CSc1ccccc1)Nc1ccc(S(=O)(=O)NC(=O)c2ccc(N3CCN(Cc4ccccc4-c4ccc(Cl)cc4)CC3)cc2)cc1[N+](=O)[O-] (configuration not stated) | 8.63 µM (active) | 
26 | CNC(=O)c1ccccc1Sc1ccc2c(/C=C/c3ccccn3)n[nH]c2c1 | 19.3 µM (active) | 
27 | CCc1nc(C(N)=O)c(Nc2ccc(N3CCC(N4CCN(C)CC4)CC3)c(OC)c2)nc1NC1CCOCC1 | 13.4 µM (active) | 
28 | COC(=O)c1ccc2c(C(=Nc3ccc(N(C)C(=O)CN4CCN(C)CC4)cc3)c3ccccc3)c(O)[nH]c2c1 |  | -10.2% (inactive)
29 | Cc1nc(NC(=O)N2CCCC2C(N)=O)sc1-c1csc(C(C)(C)C)n1 (configuration not stated) | 21.7 µM (active) | 
30 | CCN(CC)CCCC(C)Nc1ccnc2cc(Cl)ccc12 (configuration not stated) |  | 12.7% [at 19.5 µM] (inactive)
31 | Nc1ccccc1NC(=O)c1ccc(CNC(=O)OCc2cccnc2)cc1 | 4.32 µM (active) | 
32 | c1nc2nc(Nc3ccc(N4CCOCC4)cc3)nc(NC3CCCCC3)c2[nH]1 | 9.43 µM (active) | 
33 | Nc1ccc(-c2ccc3ncc4ccc(=O)n(-c5cccc(C(F)(F)F)c5)c4c3c2)cn1 | 1.22 µM (active) | 
34 | CCCCc1oc2ccc(NS(C)(=O)=O)cc2c1C(=O)c1ccc(OCCCN(CCCC)CCCC)cc1 | 30.6 µM (active) | 
35 | CCC(=O)N1CCN(c2ccc(-n3c(=O)ccc4cnc5ccc(-c6cnc7ccccc7c6)cc5c43)cc2C(F)(F)F)CC1 | 1.57 µM (active) | 
36 | Cc1csc(NC(=O)c2sc3nc4c(c(C(F)(F)F)c3c2N)CCC4)n1 | 3.43 µM (active) | 
37 | CNC(=O)c1nn(C)c2c1C(C)(C)Cc1cnc(Nc3ccc(N4CCN(C)CC4)cc3)nc1-2 | 1.72 µM (active) | 
